Results filed as inconclusive are left out. Activity calls are given as the source filed them. Unless noted, calls come from the whole dose curve; as a rule, active = well fitted curve in the direction sought with a large enough effect; inconclusive = small, poorly fitted or top-dose-only effect, or another doubt; inactive = no such curve, though single readings can be large; an effect the other way counts as inactive or inconclusive.
How the values were obtained:
[1] = target: Lysosomal acid glucosylceramidase (Homo sapiens) (UniProt P04062); test: Glucocerebrosidase-p2 (AID 348; in the data active = potency below about 10 µM; note: potency is the fitted concentration of half-maximal effect); details: purified GBA, blue fluorogenic substrate, 40 min
Method in brief: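 Normal human glucocerebrosidase (0.2 nM) with blue fluorogenic substrate (80 uM final) in citrate/phosphate pH 5.9 with 10mM sodium taurocholate, 0.01% tween-20; 40 min RT, NaOH/glycine stop; fluorescence Ex 365/Em 440; AC50 from a titration from 0.6 nM upwards.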

[2] = AP1 Signaling Pathway (AID 357; active = well fitted curve in either direction with a large enough effect, not every such curve was filed as active;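 note: ME-180 reporter cells stimulated with EGF at its EC50 level; % is set by controls: 0 for no effect and ±100 for the full control effect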); details: ME-180 AP-1-bla reporter, EGF-induced, beta-lactamase ratio, 5 h; at 7.69 µM (top of the series) unless noted
Method in brief: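 A ratiometric CCF4 readout (405 nm excitation; 460 and 530 nm emission) quantified AP-1-driven beta-lactamase in ME-180 cells after 5 h with compound and EC50 EGF; AC50 values were derived for activators and inhibitors.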

[3] = NFAT Signaling Pathway (AID 444; active = well fitted curve in either direction with a large enough effect, not every such curve was filed as active;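 note: carbachol stimulus at about its EC50 of 1 µM final; % is set by controls: 0 for no effect and ±100 for the full control effect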); details: Jurkat NFAT-bla M1, carbachol, beta-lactamase ratio, 5 h; at 7.69 µM (top of the series) unless noted
Method in brief: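 Read-out: CCF4 FRET ratio (460 nm/530 nm) after 1 h RT dye loading, used for %activity and AC50 from titration series. Cells: Jurkat NFAT-β-lactamase/M1 line, treated with compound plus 1 uM carbachol for 5 h, 37 °C.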

[4] = target: Glucocorticoid receptor (Homo sapiens) (UniProt P04150); test: GR-GFP Redistribution (AID 450;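 active = compounds whose dose series gives a full or clear partial fitted curve of increased nuclear translocation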; note: potency is the fitted concentration of half-maximal effect); details: U2OS GR-GFP nuclear translocation, laser cytometry, 2 h
[5] = target: Glucocorticoid receptor (Homo sapiens) (UniProt P04150); test: GR-EFC Redistribution (AID 451; calls by dose curve; note: potency is the fitted concentration of half-maximal effect); details: CHO-K1 GR-EFC translocation, beta-gal luminescence, 2 h
Method in brief: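 Translocation of GR-ED fusion to nuclear EA restores b-gal, read by luminescence after 1 h room-temperature detection. Engineered CHO-K1 biosensor cells, 1,000/well, exposed 2 h at 37 C to titrations up to 46 uM final.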

[6] = target: Mitogen-activated protein kinase 10 (Mus musculus) (UniProt Q61831); test: JNK3 AlphaScreen Assay (AID 530; active = well fitted curve in either direction with a large enough effect, not every such curve was filed as active;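 note: kinase came from lysate of stimulated human HepG2 cells; signal reports phosphorylation of biotinylated GST-cJun 1-79 at Ser73 with 10 µM ATP; % is set by controls: 0 for no effect and ±100 for the full control effect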); details: JNK3 lysate, c-Jun phosphorylation; series mostly up to 57.1 µM
Method in brief: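 Kinase buffer: 20 mM Tris-HCl pH 7.6, 10 mM MgCl2, 1 mM DTT, 0.1 mM Na3VO4, 0.01% Tween-20; ATP 10 uM. Substrate biotin-GST-cJun(1-79), enzyme from activated HepG2 lysates. Detection by Ser73 phospho-antibody AlphaScreen.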

[7] = target: 3',5'-cyclic-AMP phosphodiesterase 4B (Homo sapiens) (UniProt Q07343); test: qHTS Assay for Inhibitors of PDE-IV (AID 607; active = well fitted activation curve with a large enough effect in the main read-out, with a control signal flat, not every such curve was filed as active; note: % of control where 0% means no effect); details: HEK293 ACTOne CNG channel cells, membrane potential fluorescence; series mostly up to 22.9 µM
Method in brief: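 Live HEK293 cells with a modified cyclic nucleotide-gated (CNG) channel report intracellular cAMP via membrane-potential dye fluorescence (ex 535/em 590 nm). Endogenous PDE-IV was targeted. Compounds were tested at up to 22.9 uM final; RO 20-1724 100 uM served as control.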

[8] = qHTS Assay for Identification of Small Molecule Agonists for Hypoxia Response Element Signaling Pathway (AID 914; active = well fitted activation curve with a large enough effect in the signal ratio, with a control signal flat, not every such curve was filed as active; the % refers to the signal ratio; note: potency is the fitted concentration of half-maximal effect); details: ME-180 HRE-bla reporter, beta-lactamase ratio, CoCl2, 17 h; activation: stronger effect = higher value
Method in brief: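 HRE-bla ME-180 cells with beta-lactamase reporter under hypoxia response element, compounds with EC50 CoCl2 for 17 hours at 37 C. CCF4 substrate, 460nm/530nm emission ratio gave %Activity; AC50 from titration series.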

[9] = qHTS Assay for Lipid Storage Modulators (AID 1519; calls by dose curve; note: potency is the fitted concentration of half-maximal effect); details: Drosophila S3 cells, BODIPY lipid droplet/cell ratio, laser cytometry, cells loaded with oleic acid; for activity change, negative = inhibition: at 57.5 µM (top of the series)
Method in brief: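 Cells seeded at 5,000 per well were treated with compounds over a concentration series and loaded with oleic acid (400 uM, as added). Lipid droplet fluorescence (488 nm excitation, 500-530 nm channel) was read by laser-scanning cytometry and normalized to 20 uM Triacsin C.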

[10] = target: Dual specificity protein kinase CLK4 (Homo sapiens) (UniProt Q9HAZ1); test: qHTS Assay for Inhibitors of CDC-like Kinase 4 (Kinase-Glo Assay) (AID 1770); details: recombinant Clk4, Kinase-Glo ATP depletion luminescence; series mostly up to 66.7 µM; note: nearly all actives have a fitted effect of over 65% in size; note: potency is the fitted concentration of half-maximal effect
Method in brief: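 25 nM Clk4 with 100 uM RS repeat peptide and 1 uM ATP (final) in Tris pH7.5, 10 mM MgCl2, 4.5 h at room temperature. Remaining ATP measured by Kinase-Glo luciferase luminescence.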

[11] = target: Dual specificity protein kinase CLK4 (Homo sapiens) (UniProt Q9HAZ1); test: qHTS Assay for Inhibitors of CDC-like Kinase 4 (ADP-Glo Assay) (AID 1771); details: recombinant CLK4, ADP-Glo luminescence; series mostly up to 80 µM; note: % is set by controls: 0 for no effect and ±100 for the full control effect; nearly all actives have a fitted effect of over 70% in size
Method in brief: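 In this ADP-Glo format, 1 uM ATP and 100 uM RS peptide served as substrates for 25 nM Clk4 in Mg2+/EGTA/DTT/Triton buffer; reactions ran 1 hr at room temperature before luminescent ADP quantification.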

[12] = target: Dual specificity protein kinase CLK4 (Homo sapiens) (UniProt Q9HAZ1); test: qHTS Assay for Inhibitors of CDC-like Kinase 4 (ADP-FP Assay) (AID 1795); details: Transcreener ADP fluorescence polarization; series mostly up to 50 µM; note: nearly all actives have a fitted effect of over 60% in size; note: potency is the fitted concentration of half-maximal effect
Method in brief: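 Recombinant Clk4 (6.25 nM) phosphorylated 100 uM RS repeat peptide with 1 uM ATP in 25 mM Tris pH 7.5, 10 mM MgCl2, 0.5 mM EGTA, 2.5 mM DTT, 0.01% Triton X-100 for 1 h. ADP was detected by Transcreener ADP2 competitive fluorescence polarization after 30 min at room temperature.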

[13] = target: Ubiquitin carboxyl-terminal hydrolase 1 (Homo sapiens) (UniProt O94782); test: Inhibitors of USP1/UAF1: Pilot qHTS (AID 504865); details: purified USP1/UAF1, Ub-rhodamine cleavage fluorescence; series mostly up to 54.9 µM;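 note: rhodamine fluorescence freed from ubiquitin-rhodamine substrate followed over time; top concentration of the series differs between compounds; % is set by controls: 0 for no effect and ±100 for the full control effect; nearly all actives have a fitted effect of over 35% in size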
Method in brief: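 USP1/UAF1 complex at 1 nM preincubated 15 min at room temperature with compound, then Ub-Rho substrate added at 150 nM final. Fluorescence (480/540 nm) read kinetically in 50 mM HEPES pH 7.8, 0.5 mM EDTA, 1 mM TCEP, 0.1 mg/ml BSA, 0.01% Tween-20.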

[14] = Primary qHTS for small molecule stabilizers of the endoplasmic reticulum resident proteome: Secreted ER Calcium Modulated Protein (SERCaMP) assay (AID 1508630); details: SH-SY5Y GLuc-SERCaMP (Gaussia luciferase released on ER calcium loss) secretion, thapsigargin, luminescence; series mostly up to 38.4 µM; note: % is set by controls: 0 for no effect and ±100 for the full control effect
Method in brief: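 The SH-SY5Y reporter protocol was run at 3 concentrations up to 38.3 uM (primary) or 11 concentrations (follow-up): 16 h compound, 100 nM thapsigargin for 4 h, then extracellular luciferase luminescence.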

[15] = Stat Signaling Pathway (AID 446; active = well fitted curve in either direction with a large enough effect, not every such curve was filed as active); details: ME-180 (cervical carcinoma) SIE beta-lactamase reporter, IL-6 stimulated, 5 h; at 7.69 µM (top of the series) unless noted
Method in brief: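 Overnight-plated ME-180 cells bearing a STAT Inducible Element beta-lactamase reporter; 5 h co-exposure to compound and 40 pM IL-6; values normalized to 300 pM IL-6 and 125 nM JAK inhibitor controls.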

[16] = target: Cytochrome P450 3A4 (Homo sapiens) (UniProt P08684); test: qHTS Assay for Activators of Cytochrome P450 3A4 (AID 885); details: recombinant CYP3A4, Luciferin-PPXE luminescence, 60 min; series mostly up to 57.1 µM; note: nearly all actives have a fitted effect of over 65% in size
Method in brief: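 Using 20nM recombinant human CYP3A4 in potassium phosphate (200mM), substrate Luciferin-PPXE at 25uM, luminescent luciferin detection followed a 60-min RT NADPH reaction; data scaled to 57 uM ketoconazole.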

[17] = target: Cytochrome P450 1A2 (Homo sapiens) (UniProt P05177); test: p450-cyp1a2 (AID 410; calls by dose curve; note: potency is the fitted concentration of half-maximal effect;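 for activity change, negative = inhibition: -100% = full effect of reference inhibitor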); details: recombinant CYP1A2, luciferin-ME demethylation, luminescence; series mostly up to 57 µM
Method in brief: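 Read-out is luminescence from luciferin produced by CYP1A2 demethylation of Luciferin-ME (100uM, at Km). Detection reagent stopped the 60 min NADPH-dependent reaction; signals were normalized to 57 uM furafylline.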

[18] = target: Cytochrome P450 2C9 (Homo sapiens) (UniProt P11712); test: qHTS Assay for Inhibitors and Substrates of Cytochrome P450 2C9 (AID 883); details: recombinant CYP2C9, luciferin-H luminescence, 60 min; series mostly up to 57.1 µM; note: potency is the fitted concentration of half-maximal effect; nearly all actives have a fitted effect of over 60% in size
Method in brief: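 Turnover of Luciferin-H (100uM, KM) by 10nM human CYP2C9 was measured over 60 min at 37C with NADPH regeneration; inhibitors and some substrates reduce luminescence. Data normalized to sulphaphenazole 57uM.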

[19] = target: Cytochrome P450 2D6 (Homo sapiens) (UniProt P10635); test: qHTS Assay for Inhibitors and Substrates of Cytochrome P450 2D6 (AID 891); details: recombinant CYP2D6, luciferin-ME EGE luminescence; series mostly up to 57.1 µM; note: potency is the fitted concentration of half-maximal effect; nearly all actives have a fitted effect of over 60% in size
Method in brief: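 Luminescent read-out of luciferin formed by 5 nM human CYP2D6 demethylating 30 uM Luciferin-ME EGE (Km level) over 60 min at room temperature after NADPH regeneration addition. Data normalized to full inhibition by 1.43 uM quinidine.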

[20] = measured here: cell count channel max response
[21] = measured here: lipid channel max response

Chain of Ubiquitin carboxyl-terminal hydrolase 1 (Homo sapiens) (O94782 whole entry, looked up): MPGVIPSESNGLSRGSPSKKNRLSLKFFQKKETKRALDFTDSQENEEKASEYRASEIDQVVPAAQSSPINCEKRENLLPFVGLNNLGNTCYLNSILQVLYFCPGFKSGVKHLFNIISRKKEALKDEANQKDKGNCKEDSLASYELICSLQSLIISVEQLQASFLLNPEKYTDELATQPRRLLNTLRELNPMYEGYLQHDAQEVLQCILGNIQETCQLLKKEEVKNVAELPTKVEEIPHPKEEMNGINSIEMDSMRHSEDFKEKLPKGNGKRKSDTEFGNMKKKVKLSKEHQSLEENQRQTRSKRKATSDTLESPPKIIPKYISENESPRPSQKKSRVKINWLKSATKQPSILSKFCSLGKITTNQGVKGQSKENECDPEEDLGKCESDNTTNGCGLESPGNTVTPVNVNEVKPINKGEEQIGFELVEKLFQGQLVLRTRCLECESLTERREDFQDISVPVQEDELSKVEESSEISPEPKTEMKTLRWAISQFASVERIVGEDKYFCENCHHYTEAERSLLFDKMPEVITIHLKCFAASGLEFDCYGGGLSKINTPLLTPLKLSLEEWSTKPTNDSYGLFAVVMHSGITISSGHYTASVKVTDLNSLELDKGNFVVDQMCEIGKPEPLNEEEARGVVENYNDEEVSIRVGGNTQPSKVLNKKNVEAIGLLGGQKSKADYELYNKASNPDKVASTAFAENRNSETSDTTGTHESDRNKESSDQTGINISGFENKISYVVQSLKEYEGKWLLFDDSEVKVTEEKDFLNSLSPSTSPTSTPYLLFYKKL
Chain of Glucocorticoid receptor (Homo sapiens) (P04150 whole entry, looked up, the tested form may be a part): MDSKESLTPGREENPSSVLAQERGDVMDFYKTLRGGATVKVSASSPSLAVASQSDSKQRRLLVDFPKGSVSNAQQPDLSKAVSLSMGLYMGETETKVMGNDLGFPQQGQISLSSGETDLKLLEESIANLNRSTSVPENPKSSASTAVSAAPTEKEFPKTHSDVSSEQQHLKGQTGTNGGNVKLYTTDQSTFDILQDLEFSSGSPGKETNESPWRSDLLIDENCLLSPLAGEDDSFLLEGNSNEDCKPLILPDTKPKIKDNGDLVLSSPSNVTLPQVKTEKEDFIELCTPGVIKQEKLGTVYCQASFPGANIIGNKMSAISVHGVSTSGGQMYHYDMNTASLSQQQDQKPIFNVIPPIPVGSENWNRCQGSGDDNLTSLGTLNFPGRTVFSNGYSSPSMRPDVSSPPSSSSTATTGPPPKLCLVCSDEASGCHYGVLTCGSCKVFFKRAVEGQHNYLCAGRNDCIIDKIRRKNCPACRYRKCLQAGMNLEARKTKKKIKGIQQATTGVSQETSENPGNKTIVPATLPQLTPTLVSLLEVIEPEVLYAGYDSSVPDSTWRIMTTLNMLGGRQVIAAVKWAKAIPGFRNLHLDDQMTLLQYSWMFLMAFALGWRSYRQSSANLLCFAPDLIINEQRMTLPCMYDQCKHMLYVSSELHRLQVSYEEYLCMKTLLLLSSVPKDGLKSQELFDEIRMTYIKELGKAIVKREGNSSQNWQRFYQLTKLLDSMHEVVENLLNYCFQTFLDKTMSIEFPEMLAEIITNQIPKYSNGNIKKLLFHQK
Chain of Cytochrome P450 3A4 (Homo sapiens) (P08684 whole entry, looked up): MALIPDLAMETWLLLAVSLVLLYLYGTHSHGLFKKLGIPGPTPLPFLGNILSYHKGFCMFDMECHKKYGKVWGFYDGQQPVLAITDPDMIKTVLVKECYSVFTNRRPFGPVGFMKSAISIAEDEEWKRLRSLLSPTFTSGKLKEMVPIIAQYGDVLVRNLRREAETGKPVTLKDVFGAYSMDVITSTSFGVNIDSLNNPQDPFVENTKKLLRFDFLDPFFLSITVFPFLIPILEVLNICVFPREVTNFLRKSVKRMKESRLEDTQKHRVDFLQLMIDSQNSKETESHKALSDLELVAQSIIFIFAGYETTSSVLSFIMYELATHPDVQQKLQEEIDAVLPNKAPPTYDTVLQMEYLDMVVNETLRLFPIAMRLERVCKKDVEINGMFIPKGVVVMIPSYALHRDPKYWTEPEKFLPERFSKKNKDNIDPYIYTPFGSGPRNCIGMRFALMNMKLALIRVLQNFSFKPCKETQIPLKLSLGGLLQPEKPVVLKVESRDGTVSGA
Chain of Dual specificity protein kinase CLK4 (Homo sapiens) (Q9HAZ1 whole entry, looked up): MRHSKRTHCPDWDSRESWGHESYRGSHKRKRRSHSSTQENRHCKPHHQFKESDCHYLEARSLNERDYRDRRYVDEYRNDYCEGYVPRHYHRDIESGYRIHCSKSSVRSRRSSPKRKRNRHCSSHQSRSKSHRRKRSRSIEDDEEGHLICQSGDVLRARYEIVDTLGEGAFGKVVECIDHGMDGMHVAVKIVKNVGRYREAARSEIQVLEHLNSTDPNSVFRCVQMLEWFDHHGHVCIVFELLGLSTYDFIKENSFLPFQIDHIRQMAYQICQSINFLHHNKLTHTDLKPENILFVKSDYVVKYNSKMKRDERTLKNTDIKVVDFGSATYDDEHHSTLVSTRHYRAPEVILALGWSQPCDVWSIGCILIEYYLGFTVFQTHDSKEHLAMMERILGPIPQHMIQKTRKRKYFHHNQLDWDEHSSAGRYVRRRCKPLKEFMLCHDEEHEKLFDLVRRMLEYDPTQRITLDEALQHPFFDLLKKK
Chain of Cytochrome P450 2D6 (Homo sapiens) (P10635 whole entry, looked up): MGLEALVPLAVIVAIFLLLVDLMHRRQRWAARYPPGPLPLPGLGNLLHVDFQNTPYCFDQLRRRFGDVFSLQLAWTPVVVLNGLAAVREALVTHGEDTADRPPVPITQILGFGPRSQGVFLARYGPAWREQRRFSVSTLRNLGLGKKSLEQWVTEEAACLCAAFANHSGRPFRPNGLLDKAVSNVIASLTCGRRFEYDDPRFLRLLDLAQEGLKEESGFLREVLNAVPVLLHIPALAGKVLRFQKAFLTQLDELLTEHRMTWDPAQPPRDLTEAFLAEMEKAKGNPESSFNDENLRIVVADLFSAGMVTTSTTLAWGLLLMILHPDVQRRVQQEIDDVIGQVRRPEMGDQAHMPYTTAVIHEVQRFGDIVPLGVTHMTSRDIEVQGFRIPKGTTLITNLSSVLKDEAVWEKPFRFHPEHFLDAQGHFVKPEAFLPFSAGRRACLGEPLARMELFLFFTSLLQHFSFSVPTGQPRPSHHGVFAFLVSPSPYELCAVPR
Chain of Lysosomal acid glucosylceramidase (Homo sapiens) (P04062 whole entry, looked up): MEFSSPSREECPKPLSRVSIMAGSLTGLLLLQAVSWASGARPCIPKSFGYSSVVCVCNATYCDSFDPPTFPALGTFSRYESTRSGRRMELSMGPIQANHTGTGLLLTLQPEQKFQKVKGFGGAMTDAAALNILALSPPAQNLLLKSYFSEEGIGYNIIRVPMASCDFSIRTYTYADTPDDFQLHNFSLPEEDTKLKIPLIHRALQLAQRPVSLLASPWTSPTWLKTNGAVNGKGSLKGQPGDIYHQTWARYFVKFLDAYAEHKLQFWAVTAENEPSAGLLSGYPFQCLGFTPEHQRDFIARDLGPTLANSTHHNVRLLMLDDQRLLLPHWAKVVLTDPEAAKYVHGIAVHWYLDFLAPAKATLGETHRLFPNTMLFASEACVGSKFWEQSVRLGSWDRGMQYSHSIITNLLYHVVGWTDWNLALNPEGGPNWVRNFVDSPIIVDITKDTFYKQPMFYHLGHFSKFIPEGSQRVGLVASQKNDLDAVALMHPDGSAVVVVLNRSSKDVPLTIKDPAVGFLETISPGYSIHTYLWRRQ
Chain of Cytochrome P450 1A2 (Homo sapiens) (P05177 whole entry, looked up): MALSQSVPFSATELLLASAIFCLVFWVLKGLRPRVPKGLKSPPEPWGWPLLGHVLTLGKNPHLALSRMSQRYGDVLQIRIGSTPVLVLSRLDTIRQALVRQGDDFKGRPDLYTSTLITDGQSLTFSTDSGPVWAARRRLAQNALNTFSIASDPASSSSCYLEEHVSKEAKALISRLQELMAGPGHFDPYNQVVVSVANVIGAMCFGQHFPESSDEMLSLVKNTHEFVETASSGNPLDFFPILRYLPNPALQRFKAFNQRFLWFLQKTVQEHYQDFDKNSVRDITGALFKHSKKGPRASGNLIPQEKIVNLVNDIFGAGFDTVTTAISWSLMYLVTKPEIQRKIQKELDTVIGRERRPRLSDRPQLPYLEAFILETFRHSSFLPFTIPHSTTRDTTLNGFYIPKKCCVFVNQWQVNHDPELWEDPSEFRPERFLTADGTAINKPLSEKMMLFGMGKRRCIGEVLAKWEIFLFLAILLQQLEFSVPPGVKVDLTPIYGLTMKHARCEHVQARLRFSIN
Chain of 3',5'-cyclic-AMP phosphodiesterase 4B (Homo sapiens) (Q07343 whole entry, looked up): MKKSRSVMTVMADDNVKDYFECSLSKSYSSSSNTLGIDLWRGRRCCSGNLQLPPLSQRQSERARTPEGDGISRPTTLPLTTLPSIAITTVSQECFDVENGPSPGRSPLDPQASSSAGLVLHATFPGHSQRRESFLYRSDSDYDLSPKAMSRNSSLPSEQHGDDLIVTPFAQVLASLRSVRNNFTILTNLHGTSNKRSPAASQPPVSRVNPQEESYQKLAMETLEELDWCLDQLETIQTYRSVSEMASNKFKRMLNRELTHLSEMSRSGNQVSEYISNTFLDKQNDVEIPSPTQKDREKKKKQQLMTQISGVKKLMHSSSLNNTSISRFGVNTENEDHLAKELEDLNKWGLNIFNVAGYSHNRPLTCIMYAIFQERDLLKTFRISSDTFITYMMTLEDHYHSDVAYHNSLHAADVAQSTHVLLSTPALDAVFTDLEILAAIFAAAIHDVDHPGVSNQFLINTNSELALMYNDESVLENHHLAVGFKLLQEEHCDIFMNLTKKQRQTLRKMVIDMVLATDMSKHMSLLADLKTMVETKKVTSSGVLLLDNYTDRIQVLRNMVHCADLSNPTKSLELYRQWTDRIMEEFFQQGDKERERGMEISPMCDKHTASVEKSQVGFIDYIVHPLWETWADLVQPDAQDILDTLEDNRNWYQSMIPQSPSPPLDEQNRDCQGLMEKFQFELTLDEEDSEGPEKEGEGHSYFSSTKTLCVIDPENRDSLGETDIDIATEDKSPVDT

Cn1cc(-c2nc3cnc(N4CCNCC4)nc3n(CCC#N)c2=O)c2ccccc21
-5%: max response [9, 21]
-3.78%: max response [9, 20]
inactive: Potency [1] > 11.4 µM | activity change, negative = inhibition [2] 14.5% | activity change, negative = inhibition [3] 1.75% | Potency [4] > 9.22 µM | Potency [5] > 46 µM | outcome [6] | Potency [7] | activity change, negative = inhibition [9] 1.65% | Potency [10] | Potency [11] | Potency [12] | Potency [13] | Potency [14]
active: Potency [8] 3.16 µM

COc1ccc(Oc2ncc3nc(C)c(=O)n(Cc4cccc(OC)c4)c3n2)cc1
8.3%: max response [9, 21]
6.56%: max response [9, 20]
inactive: Potency [1] > 11.4 µM | activity change, negative = inhibition [2] -16% | activity change, negative = inhibition [3] 6.92% | activity, negative = inhibition [15] -8.96% | Potency [4] > 9.22 µM | outcome [6] | activity change, negative = inhibition [9] 4.03% | Potency [10] | Potency [11] | Potency [12] | Potency [13] | Potency [14]

CN(C)c1ncc2nc(-c3ccccc3)c(=O)n(C[C@H]3CCCO3)c2n1
3.82%: max response [9, 20]
inactive: Potency [1] > 11.4 µM | activity change, negative = inhibition [2] 11.9% | activity change, negative = inhibition [3] 24.6% | activity, negative = inhibition [15] 20.6% | Potency [4] > 9.22 µM | Potency [5] > 46 µM | Potency [16] | activity change, negative = inhibition [9] 0.857% | Potency [10] | Potency [11] | Potency [12] | Potency [13] | Potency [14]
2.54%: max response [9, 21]

COc1cccc(Cn2c(=O)c(-c3cc(F)cc(F)c3)nc3cnc(N4CCN(C)CC4)nc32)c1
18.2%: max response [9, 21]
19%: max response [9, 20]
inactive: Potency [1] > 11.4 µM | Potency [17] | Potency [4] > 9.22 µM | Potency [5] > 46 µM | outcome [6] | Potency [7] | Potency [16] | activity change, negative = inhibition [9] 1.17% | Potency [10] | Potency [11] | Potency [12] | Potency [13] | Potency [14]

COc1ccccc1CCn1c(=O)c(-c2cccc(F)c2)nc2cncnc21
active: Potency [18] 2.51 µM

Cc1ccccc1-c1nccc(NCc2cccs2)n1
active: Potency [19] 2.51 µM

Cc1ccccc1-c1ccc2ncnc(NC3CC3)c2c1
active: Potency [19] 7.94 µM

COc1ccc2[nH]cc(CCNc3ncnc4ccc(-c5cccnc5)cc34)c2c1
active: Potency [19] 7.94 µM

COc1ccc(Oc2ncc3nc(-c4ccc(Cl)cc4)c(=O)n(C[C@H]4CCCO4)c3n2)cc1
active: Potency [9] 28.2 µM

O=c1c(-c2cccs2)nc2cnc(N3CCOCC3)nc2n1Cc1cccs1
active: Potency [17] 15.8 µM
inactive: Potency [1] > 11.4 µM | activity change, negative = inhibition [2] 15.1% | activity change, negative = inhibition [3] -8.44% | Potency [4] > 9.22 µM | Potency [5] > 46 µM | outcome [6] | Potency [7] | Potency [16] | activity change, negative = inhibition [9] -15.7% | Potency [10] | Potency [12] | Potency [13] | Potency [14]
22.5%: max response [9, 20]
0.532%: max response [9, 21]

CC(=O)NCCNc1ncnc2ccc(-c3c(C)noc3C)cc12
29.5%: max response [9, 21]
active: Potency [17] 15.8 µM | Potency [8] 3.16 µM | Potency [10] 7.08 µM | Potency [12] 7.08 µM
inactive: Potency [1] > 11.4 µM | activity, negative = inhibition [15] -17.9% | Potency [4] > 46 µM | Potency [5] > 46 µM | outcome [6] | Potency [7] | Potency [16] | activity change, negative = inhibition [9] 3.36% | Potency [13] | Potency [14]
28.8%: max response [9, 20]

Source: PubChem BioAssay (NCATS)
